Test results from PubChem BioAssay (Tox21).
Results filed as inconclusive are left out. Calls of active or inactive are those of the source. Unless noted, calls come from the whole dose curve; as a rule, active = well fitted curve in the direction sought with a large enough effect in the repeat runs; inconclusive = weak or mixed curves; inactive = flat fitted curve, though single readings scatter.

How the values were obtained:
[1] = qHTS assay to test for compound auto fluorescence at 535 nm (green) in HEK293 cells (AID 720680)
[2] = qHTS assay to test for compound auto fluorescence at 460 nm (blue) in HEK293 cell free culture (AID 720681)
Procedure, shortened: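 Test compounds were pinned into cell-free culture medium (DMEM with 10% FBS) and fluorescence was read directly at Ex/Em 405/460 nm. Signals were expressed as fluorescence equivalents of triamterene, with DMSO vehicle as control.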

[3] = qHTS assay to test for compound auto fluorescence at 535 nm (green) in HEK293 cell free culture (AID 720682)
Procedure, shortened: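 Read-out: 485/535 nm fluorescence intensity, calibrated against fluorescein. Medium only (DMEM + 10% FBS, no cells); test compound or DMSO vehicle added by pintool before plate reading.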

[4] = qHTS assay to test for compound auto fluorescence at 590 nm (red) in HEK293 cell free culture (AID 720683)
Procedure, shortened: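 Tox21 10K library compounds were pinned into cell-free DMEM with 10% FBS and fluorescence was read at excitation 540 nm. Activity is expressed as Rose Bengal sodium equivalency.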

[5] = qHTS assay to test for compound auto fluorescence at 590 nm (red) in HepG2 cell free culture (AID 720684)
Procedure, shortened: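 Measured in medium alone (MEM containing 10% FBS) following pintool addition of compound; emission at 590 nm with 540 nm excitation, referenced to Rose Bengal sodium.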

[6] = qHTS assay to test for compound auto fluorescence at 460 nm (blue) in HepG2 cell free culture (AID 720685)
Procedure, shortened: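 Compound (23 nL) or DMSO pinned into cell-free MEM with 10% FBS; blue fluorescence read at 405/460 nm excitation/emission, expressed as auto-fluorescence equivalency to triamterene.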

[7] = qHTS assay to test for compound auto fluorescence at 535 nm (green) in HepG2 cell free culture (AID 720686)
[8] = qHTS assay to test for compound auto fluorescence at 460 nm (blue) in HepG2 cells (AID 720687)
Procedure, shortened: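 Cells (2,000/well in MEM with 10% FBS) attached overnight at 37 C, then were exposed to compound or DMSO for 1 hr at 37 C, 5% CO2. Fluorescence read at Ex/Em 405/460 nm, expressed as triamterene-equivalent signal.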

[9] = target: Glucocorticoid receptor (Homo sapiens) (UniProt P04150); test: qHTS assay to identify small molecule agonists of the glucocorticoid receptor (GR) signaling pathway (AID 720691; active = well fitted activation curve with a large enough effect in the signal ratio in the repeat runs, not every such curve was filed as active; the % refers to the signal ratio)
Chain of Glucocorticoid receptor (Homo sapiens) (P04150 whole entry, looked up): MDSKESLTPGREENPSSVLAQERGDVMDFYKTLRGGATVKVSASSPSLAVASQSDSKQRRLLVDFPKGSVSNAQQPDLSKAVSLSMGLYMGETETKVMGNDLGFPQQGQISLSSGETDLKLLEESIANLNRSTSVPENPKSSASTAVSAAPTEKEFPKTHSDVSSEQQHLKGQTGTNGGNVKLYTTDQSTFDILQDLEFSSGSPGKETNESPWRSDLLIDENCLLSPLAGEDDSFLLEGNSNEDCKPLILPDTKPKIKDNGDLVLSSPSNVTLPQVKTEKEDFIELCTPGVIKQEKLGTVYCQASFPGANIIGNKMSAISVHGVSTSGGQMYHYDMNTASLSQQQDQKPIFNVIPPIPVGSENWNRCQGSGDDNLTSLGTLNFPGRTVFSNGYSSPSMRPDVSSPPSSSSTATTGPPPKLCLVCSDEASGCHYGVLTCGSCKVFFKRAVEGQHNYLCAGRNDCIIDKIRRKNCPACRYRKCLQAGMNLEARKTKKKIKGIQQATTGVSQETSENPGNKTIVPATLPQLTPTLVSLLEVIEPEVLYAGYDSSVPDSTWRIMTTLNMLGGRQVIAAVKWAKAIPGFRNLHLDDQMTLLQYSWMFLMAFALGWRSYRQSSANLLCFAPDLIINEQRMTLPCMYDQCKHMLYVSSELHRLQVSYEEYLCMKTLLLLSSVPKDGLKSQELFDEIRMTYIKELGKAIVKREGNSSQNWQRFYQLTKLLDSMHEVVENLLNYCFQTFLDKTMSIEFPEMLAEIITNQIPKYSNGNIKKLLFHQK
Procedure, shortened: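 Fluorescence intensity from LiveBLAzer B/G FRET substrate (2 h, room temperature) reports beta-lactamase expression driven by the glucocorticoid response element in GR-bla HeLa cells after 18 h compound exposure at 37 C.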

[10] = target: Glucocorticoid receptor (Homo sapiens) (UniProt P04150); test: qHTS assay to identify small molecule antagonists of the glucocorticoid receptor (GR) signaling pathway (AID 720692; active = well fitted inhibition curve with a large enough effect in the signal ratio in the repeat runs, not every such curve was filed as active; the % refers to the signal ratio)
Procedure, shortened: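 HeLa GR-bla cells; cmpd + dex 5 nM final, 18 h 37 C; LiveBLAzer B/G FRET substrate 2 h RT; fluorescence intensity read. Antagonist mode, qHTS.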

Measured: Potency

O=NN1CCCC1
inactive: [1] | [2] | [3] | [4] | [5] | [6] | [7] | [8] | [9] | [10]

COC(=O)NC(=S)Nc1ccccc1NC(=S)NC(=O)OC
inactive: [1] | [2] | [3] | [4] | [5] | [6] | [7] | [8] | [9] | [10]

Cc1ccccc1O
inactive: [1] | [2] | [3] | [4] | [5] | [6] | [7] | [8] | [9] | [10]

CN(C)N=O
inactive: [1] | [2] | [3] | [4] | [5] | [6] | [7] | [8] | [9] | [10]

CNC(=O)Oc1ccccc1OC(C)C
inactive: [1] | [2] | [3] | [4] | [5] | [6] | [7] | [8] | [9] | [10]

COCCl
inactive: [1] | [2] | [3] | [4] | [5] | [6] | [7] | [8] | [9] | [10]

CCN(CC)CCO
inactive: [1] | [2] | [3] | [4] | [5] | [6] | [7] | [8] | [9] | [10]

CCN(CC)c1ccccc1
inactive: [1] | [2] | [3] | [4] | [5] | [6] | [7] | [8] | [9] | [10]

Clc1ccc(Cl)cc1
inactive: [1] | [2] | [3] | [4] | [5] | [6] | [7] | [8] | [9] | [10]

CC(C)(C)OOC(C)(C)C
inactive: [1] | [2] | [3] | [4] | [5] | [6] | [7] | [8] | [9] | [10]

CCCCN(CC)C(=O)SCCC
inactive: [1] | [2] | [3] | [4] | [5] | [6] | [7] | [8] | [9] | [10]

COC(=O)c1ccccc1C(=O)OC
inactive: [1] | [2] | [3] | [4] | [5] | [6] | [7] | [8] | [9] | [10]

C=C(C)CCl
inactive: [1] | [2] | [3] | [4] | [5] | [6] | [7] | [8] | [9] | [10]

c1ccc(OP(Oc2ccccc2)Oc2ccccc2)cc1
inactive: [1] | [2] | [3] | [4] | [5] | [6] | [7] | [8] | [9] | [10]

CC(C)(Cl)Cl
inactive: [1] | [2] | [3] | [4] | [5] | [6] | [7] | [8] | [9] | [10]

CC(C)C#N
inactive: [1] | [2] | [3] | [4] | [5] | [6] | [7] | [8] | [9] | [10]

c1cc2c3c(cccc3c1)CC2
inactive: [1] | [2] | [3] | [4] | [5] | [6] | [7] | [8] | [9] | [10]

Nc1ccc(Oc2ccc(N)cc2)cc1
inactive: [1] | [2] | [3] | [4] | [5] | [6] | [7] | [8] | [9] | [10]

O=C1CCCN1
inactive: [1] | [2] | [3] | [4] | [5] | [6] | [7] | [8] | [9] | [10]

CCCCN(CCCC)SN(C)C(=O)Oc1cccc2c1OC(C)(C)C2
inactive: [1] | [2] | [3] | [4] | [5] | [6] | [7] | [8] | [9] | [10]

O=Cc1cccc(Oc2ccccc2)c1
inactive: [1] | [2] | [3] | [4] | [5] | [6] | [7] | [8] | [9] | [10]

O=[N+]([O-])c1ccc([As](=O)(O)O)cc1
inactive: [1] | [2] | [3] | [4] | [5] | [6] | [7] | [8] | [9] | [10]

CC(C)=C[C@@H]1[C@@H](C(=O)OCc2coc(Cc3ccccc3)c2)C1(C)C
inactive: [1] | [2] | [3] | [4] | [5] | [6] | [7] | [8] | [9] | [10]

[N-]=[N+]=[N-]
inactive: [1] | [2] | [3] | [4] | [5] | [6] | [7] | [8] | [9] | [10]

CCOP(=S)(OCC)Oc1cnc2ccccc2n1
inactive: [1] | [2] | [3] | [4] | [5] | [6] | [7] | [8] | [9] | [10]

O=NN1CCCCCCC1
inactive: [1] | [2] | [3] | [4] | [5] | [6] | [7] | [8] | [9] | [10]

CCNc1nc(NC(C)(C)C)nc(SC)n1
inactive: [1] | [2] | [3] | [4] | [5] | [6] | [7] | [8] | [9] | [10]

O=C(NC(=O)c1c(F)cccc1F)Nc1cc(Cl)c(OC(F)(F)C(F)C(F)(F)F)cc1Cl (stereo not given)
inactive: [1] | [2] | [3] | [4] | [5] | [6] | [7] | [8] | [9] | [10]

Clc1cccc(Cl)c1Cl
inactive: [1] | [2] | [3] | [4] | [5] | [6] | [7] | [8] | [9] | [10]

NCCc1ccc(O)cc1
inactive: [1] | [2] | [3] | [4] | [5] | [6] | [7] | [8] | [9] | [10]

Cc1cc(Cl)ccc1O
inactive: [1] | [2] | [3] | [4] | [5] | [6] | [7] | [8] | [9] | [10]

COP(N)(=O)SC (stereo not given)
inactive: [1] | [2] | [3] | [4] | [5] | [6] | [7] | [8] | [9] | [10]

CCCCCOC(=O)c1ccccc1C(=O)OCCCCC
inactive: [1] | [2] | [3] | [4] | [5] | [6] | [7] | [8] | [9] | [10]

Oc1ccccc1Cl
inactive: [1] | [2] | [3] | [4] | [5] | [6] | [7] | [8] | [9] | [10]

CN(C)[C@@H]1C(=O)C(C(N)=O)=C(O)[C@@]2(O)C(=O)C3=C(O)c4c(O)cccc4[C@@](C)(O)[C@H]3C[C@@H]12
inactive: [1] | [2] | [3] | [4] | [5] | [6] | [7] | [8] | [9] | [10]

CCCCCCCCCl
inactive: [1] | [2] | [3] | [4] | [5] | [6] | [7] | [8] | [9] | [10]

Clc1ccccc1Cl
inactive: [1] | [2] | [3] | [4] | [5] | [6] | [7] | [8] | [9] | [10]
